Measurements taken from PubChem BioAssay (NCATS).
Where “and” joins values, the source holds several entries; their conditions need not be identical. Equal values may be shown once. Results filed as inconclusive are left out. A number with no mark means an inactive call. Calls follow the shape of the dose curve; as a rule, active = well fitted curve in the direction sought with a large enough effect; inconclusive = small, poorly fitted or top-dose-only effect, or another doubt; inactive = no such curve, though single readings can be large or run the other way.

Assay: qHTS Assay for Identifying Gametocytocidal Compounds (AID 743244);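 also: actives lower the fluorescent signal which means gametocytes are killed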
Conditions: P. falciparum 3D7 stage III-V gametocytes, alamarBlue, 72 h; max response: stronger effect = lower value
In short: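 P. falciparum 3D7 stage III–V gametocytes (20,000 cells/well) were exposed to compounds for 72 h at 37 °C, 5% CO2. AlamarBlue was then added for 24 h; decreased resorufin fluorescence (Ex 525/Em 598 nm) indicated loss of viability.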
% is scaled to controls: 0 for no effect and ±100 for the full control effect.

Row | SMILES | max response
1 | O=C(CCCN1CCC(C(=O)c2ccc(F)cc2)CC1)c1ccc(F)cc1 | 18.4%
2 | CCCCCCCCCc1ccc(OCCOCCO)cc1 | -0.96%
3 | CCCCCCCCCCCCCCCC(=O)OC[C@@H](O)[C@H]1OC[C@H](O)[C@H]1O | -10.2%
4 | O=C(OCc1ccccc1)c1cccnc1 | -1.85%
5 | COc1ccc(C(=O)c2ccc(C)cc2)c(O)c1 | -6.86%
6 | CC12CCC(C[N+](C)(CCC[N+](C)(C)C)C1)C2(C)C (stereo not drawn) | -4.18%
7 | CNC(=O)[C@H](Cc1c[nH]c2ccccc12)NC(=O)[C@@H](CC(=O)NO)CC(C)C | -3.58%
8 | O=C(O)[C@H]1CN(C/C=C/P(=O)(O)O)CCN1 | 12.3%
9 | CC(C)[C@@H]1CC[C@@H](C)C[C@H]1OC(=O)c1ccccc1O | 9.93%
10 | CCCCCCCCCCCCCCCCCC[N+](C)(C)CCC[Si](OC)(OC)OC | -8.48%
11 | CCN(CC)CCOC(=O)c1cccnc1 | 6.67%
12 | CC/C(=C(/CC)c1ccc(OP(=O)(O)O)cc1)c1ccc(OP(=O)(O)O)cc1 | -1.73%
13 | CN1CCN(C(c2ccccc2)c2ccc(Cl)cc2)CC1 (stereo not drawn) | 1.98%
14 | CC(C)CN(C[C@@H](O)[C@H](Cc1ccccc1)NC(=O)O[C@@H]1CCOC1)S(=O)(=O)c1ccc(N)cc1 | 12.1%
15 | CN1c2c(nc(N)[nH]c2=O)NCC1CNc1ccc(C(=O)NC(CCC(=O)O)C(=O)O)cc1 (stereo not drawn) | 15.5%
16 | CCOC(=O)c1cc(-c2ccccc2)nc2ccc(C)cc12 | -3.36%
17 | CC12CCC(C1)C(C)(C)C2=O (stereo not drawn) | -0.872%
18 | CC(C)[C@H](N)C(=O)OCC(CO)OCn1cnc2c(=O)[nH]c(N)nc21 (stereo partly drawn) | -1.87%
19 | CCOc1ccc(NC(=S)Nc2ccc(OCC)cc2)cc1 | 1.34%

Row | SMILES | max response
20 | CN(Cc1ccccc1)Cc1ccccc1 | 1.68%
21 | CC(C)OC(=O)Nc1ccc2nc(-c3cscn3)[nH]c2c1 | -0.783%
22 | CC(C)(COP(=O)(O)OP(=O)(O)OC[C@H]1O[C@@H](n2cnc3c(N)ncnc32)[C@H](O)[C@@H]1OP(=O)(O)O)C(O)C(=O)NCCC(=O)NCCS (stereo partly drawn) | -9.49%
23 | O=C(O)c1ccc(NC(=O)[C@H](Cc2ccc(O)cc2)NC(=O)c2ccccc2)cc1 | 0.0398%
24 | Cc1ccccn1 | 2.7%
25 | Nc1nc(NC2CC2)c2ncn([C@@H]3C=C[C@@H](CO)C3)c2n1 | 15.8%
26 | O=C(NCCNCC(O)COc1ccc(O)cc1)N1CCOCC1 (stereo not drawn) | -13.8%
27 | C/C(=C\C(=O)OCCCCCCCCC(=O)O)C[C@@H]1OC[C@H](C[C@@H]2O[C@H]2[C@@H](C)[C@H](C)O)[C@@H](O)[C@H]1O | -6.76%
28 | Nc1nc(/C(=C/CC(=O)O)C(=O)N[C@@H]2C(=O)N3C(C(=O)O)=CCS[C@H]23)cs1 | -2.9%
29 | O=C1C2CC3CC1CC(O)(C3)C2 | 6.58%
30 | Cc1ncc(C[n+]2csc(CCOP(=O)(O)O)c2C)c(N)n1 | -3.97%
31 | CC(=O)O[C@@H]1CC2CCC1(C)C2(C)C (stereo partly drawn) | 7.45%
32 | CCOC(=O)[C@@H](N)CS | 0.746%
33 | N=C(N)c1ccc(/C=C/c2ccc(C(=N)N)cc2O)cc1 | 21.7%
34 | CCCC1C(=O)N2C(N(C)C)=Nc3ccc(C)cc3N2C1=O (stereo not drawn) | 6.87%
35 | CN1C(C(=O)Nc2ccccn2)C(=O)c2sc(Cl)cc2S1(=O)=O (stereo not drawn) | 11.6%
36 | C[C@@H]1NC(=O)[C@@H](N)CNC(=O)[C@H](C2CCNC(N)=N2)NC(=O)/C(=C/NC(N)=O)NC(=O)[C@H](CNC(=O)C[C@@H](N)CCCN)NC1=O (stereo partly drawn) | 0.778% and -5.05%
37 | CC(C)CCC[C@@H](C)[C@H]1CC[C@H]2[C@@H]3CC[C@@H]4C[C@H](O)CC[C@]4(C)[C@H]3CC[C@]12C | -3.57%
38 | CC(C)(C)c1ccc(CN2CCN(C(c3ccccc3)c3ccc(Cl)cc3)CC2)cc1 (stereo not drawn) | -2.06%
